The values below come from PubChem BioAssay (NCI).

“And” between values parts separate entries of the source, which are not always exact repeats. Equal entries are not always repeated. This is part of a sample that, as a whole, favours compounds with a hit. Of some 79,000 tested, about 15% had one in any assay. A number with no mark means an inactive call. The source made the active and inactive calls. Cut-off read from the data, not from the text of the source: active = growth inhibition above about 70%; inactive = the rest.

Assay [1] can be described thus: NCI Yeast Anticancer Drug Screen. Data for the rad50 strain (AID 155).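 Note: 0% = growth of vehicle-only cultures of the same strain.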 The note with it: S. cerevisiae rad50 strain growth inhibition; at 50.0 µM; active compounds read high. The procedure, abridged: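 Relative growth inhibition (compound vs vehicle) was measured in yeast with a defined repair-gene alteration.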
Assay [2] can be described thus: NCI Yeast Anticancer Drug Screen. Data for the mec2-1 strain (AID 157). The note with it: S. cerevisiae mec2-1 strain, at 50.0 µM, active compounds read high. The procedure, abridged: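 Mutant yeast (mec2-1) grown with compound; growth inhibition relative to vehicle control reported.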
Assay [3] is described as follows: NCI Yeast Anticancer Drug Screen. Data for the sgs1 mgt1 strain (AID 161).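 Note: 0% = growth of cultures given vehicle only.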 As to conditions: S. cerevisiae sgs1 mgt1 strain, at 50.0 µM, active compounds read high. Summed up:
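This yeast growth screen uses a strain with defined DNA-repair lesions; compound-treated growth is compared with vehicle-treated growth.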

The nature of assay [4]: NCI Yeast Anticancer Drug Screen. Data for the cln2 rad14 strain (AID 165).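 Note: 0% = growth equal to vehicle treated cultures.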 As to conditions: S. cerevisiae cln2 rad14 strain, at 50.0 µM, active compounds read high. Summed up:
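Readout is yeast growth inhibition versus vehicle-treated controls, using a strain with cln2 and rad14 alterations exposed to compound.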

A short description of assay [5]: NCI Yeast Anticancer Drug Screen. Data for the bub3 strain (AID 167). As to conditions: S. cerevisiae bub3 mutant strain, at 50.0 µM, active compounds read high. Summed up:
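Screening used yeast with an engineered genetic alteration affecting cell cycle control. Compound-exposed cultures were compared with vehicle cultures, and reduced growth was taken as inhibition.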

Assay [6] can be described thus: NCI Yeast Anticancer Drug Screen. Data for the mlh1 rad18 strain (AID 175). As to conditions: S. cerevisiae mlh1 rad18 strain growth inhibition; at 50.0 µM; active compounds read high. Summed up: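 Genetically defined yeast (DNA repair-deficient) exposed to compounds; growth inhibition determined relative to vehicle.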

Turning to `CCCP(=S)(CCC)P(=S)(CCC)CCC`, the growth inhibition is 5.4% in assay [1]; 19.4% in assay [2]; 20.9% in assay [3]; -2.75% in assay [4]; 18% in assay [5]; 20.9% in assay [6].

As to `CC1CN1c1nc(N2CC2C)nc(N2CC2C)n1` (stereo not given), the growth inhibition in assay [1] was -6.8%; in assay [2] it was 13.6%; in assay [3], -2.65%; in assay [4], -1.85%; in assay [5] it was -19.2%; in assay [6] it was -11.1%.

In the case of `CN(C)CCc1ccccc1`, the growth inhibition in assay [1] is -15.1%; in assay [2], 2.35%; in assay [3] it was 13.9%; in assay [4], 20.8%; in assay [5], -2.3%; in assay [6] it was 11.1%.

For `COP(=O)(OC)OC.COP(=O)(OC)OC.COP(=O)(OC)OC.COP(=O)(OC)OC.COP(=O)(OC)OC.COP(=O)(OC)OC.[Mn+2].[O-][Cl+3]([O-])([O-])O`, the growth inhibition was 43% in assay [1]; -35% in assay [2]; -17.1% in assay [3]; -14.9% in assay [4]; -18.2% in assay [5]; -9% in assay [6].

On to `CCN1CC2(C)CCC(OC)C34C5CC6CCC(O)(C5C(=O)O6)C(C(O)C23)C14` (stereo not given), for which the growth inhibition in assay [1] is -9.45%; in assay [2], -44%; in assay [3] it was 2%; in assay [4], -0.5%; in assay [5] it was -34.1%; in assay [6], -57.7%.

With `CC1(CCN)COC(c2ccccc2)(c2ccccc2)OC1` (tested in a mixture with another compound), the growth inhibition is 20.1% in assay [1]; 4.15% in assay [2]; -0.7% in assay [3]; 31.4% in assay [4]; 10.2% in assay [5]; 43.2% in assay [6].

On to `CCCCCCCCCCCCCCCC[As]1c2ccccc2Nc2ccccc21`, for which the growth inhibition in assay [1] is 4.4%; in assay [2], 16.7%; in assay [3] it was 7.05%; in assay [4], 81.3% (active); in assay [5], 7.45%; in assay [6] it was 28.5%.

As for `COC(=O)N/N=C(/CCN1CCCC1)CC(c1ccccc1)c1c(O)c2ccccc2oc1=O` (stereo not given), the growth inhibition in assay [1] is 19.4%; in assay [2], -4.45%; in assay [3] it was 10%; in assay [4], 9.2%; in assay [5], 8.7%; in assay [6], 14.9%.

Take `Cc1cccc(NC(=O)C(=O)C2C(=O)NC(=O)NC2=O)c1C`: the growth inhibition in assay [1] was 0.7%; in assay [2] it was 13.8%; in assay [3], -14%; in assay [4] it was 7.25%; in assay [5] it was 20.2%; in assay [6], 12.2%.

For `CCNC(Cc1ccccc1)c1ccco1` (stereo not given), the growth inhibition was -2.35% in assay [1]; -12.1% in assay [2]; -15.5% in assay [3]; 18.8% in assay [4]; -10.2% in assay [5]; 12.5% in assay [6].

As for `ClCCOCOCCCl`, the growth inhibition in assay [1] is -0.5%; in assay [2] it was -7.1%; in assay [3], -20.1%; in assay [4], -38%; in assay [5] it was -6.15%; in assay [6], -7.25%.

`Cn1cccc1-c1cccnc1`: the growth inhibition is -23.8% and -4.7% in assay [1]; -34.6% and -4.95% in assay [2]; -4.8% and -7.45% in assay [3]; 10.7% and 0.7% in assay [4]; -19.3% and 0.05% in assay [5]; -12.7% and -9.15% in assay [6].

Turning to `CCCCSP(=S)(SCCCC)SCCCC`, the growth inhibition was 36.6% in assay [1]; 15.1% in assay [2]; 38.5% in assay [3]; -20.2% in assay [4]; 10.1% in assay [5]; 42% in assay [6].

For the compound `CCCCOCN(COCCCC)C(C)Cc1ccccc1` (stereo not given), the growth inhibition is 11.7% in assay [1]; -3.3% in assay [2]; -12.5% in assay [3]; 11.1% in assay [4]; -2.25% in assay [5]; -21.8% in assay [6].

Take `O=C1SCCC1CO` (stereo not given): the growth inhibition in assay [1] is -8.65%; in assay [2], 3.9%; in assay [3], -6.8%; in assay [4], -3.15%; in assay [5] it was -2.3%; in assay [6], -8.45%.

For the compound `CCCCSP(=S)(SCCCC)c1ccc(Cl)cc1`, the growth inhibition in assay [1] is 30.7%; in assay [2], 9.4%; in assay [3] it was 13.8%; in assay [4] it was 17.6%; in assay [5] it was 19%; in assay [6] it was 14.2%.

In the case of `C[N+](C)(C)NP(=O)(N[N+](C)(C)C)c1ccccc1`, the growth inhibition in assay [1] is 3.2%; in assay [2] it was -8.15%; in assay [3], -19.3%; in assay [4] it was 11.6%; in assay [5] it was 1.95%; in assay [6], -11.1%.

As to `CC[C@H]1CN2CCc3c([nH]c4ccccc34)[C@@H]2C[C@@H]1/C(=C\OC)C(=O)OC`, the growth inhibition in assay [1] was 8.45%; in assay [2], 3.8%; in assay [3], 18.6%; in assay [4], 9.35%; in assay [5] it was 21.6%; in assay [6], 0.65%.

In the case of `C#CC1(O)CCCCCC1`, the growth inhibition was 11.6% in assay [1]; 3.45% in assay [2]; -7.55% in assay [3]; 8.55% in assay [4]; 12.4% in assay [5]; 6.8% in assay [6].

For the compound `O=C(O)C(F)(F)C(F)(Cl)C(F)(F)C(F)(Cl)C(F)(F)C(F)(Cl)C(F)(F)Cl` (stereo not given) (tested in a mixture with another compound), the growth inhibition in assay [1] was 8.45% and 43.4%; in assay [2], 28.8% and 18.4%; in assay [3], 37.4% and 41.1%; in assay [4], 9.7% and 27.6%; in assay [5] it was -2.15% and -2%; in assay [6] it was 35.5% and 30.5%.
